The supplement of paper PMC9446081
The whole screen tested about 39,000 compounds, of which about 220 (0.56%) showed activity. Only a selection was taken, and actives are over-represented in it overall. Values without a mark were called inactive.
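Note: Wild-type cells incubated without shaking, value is the mean of two biological replicates.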

The compounds below were run on Escherichia coli K-12 BW25113 (assay: relative growth (OD600 normalised to plate interquartile mean) (fraction); higher = less growth inhibition, active = 0.2 or less). Settings: 50 µM; LB; incubation time: overnight (16-24 h).
For `NS(=O)(=O)c1cc(-c2nn[nH]n2)c(NCc2cccs2)cc1Cl`, the relative growth was 0.965.
With `CC(C)NC(=O)Nc1ccc2c(c1)C(=O)N([C@H](C)CO)C[C@H](C)[C@@H](CN(C)C(=O)C1CCCCC1)OCCCC[C@@H](C)O2` the relative growth was 0.984.
With `C[C@H]1CN([C@@H](C)CO)C(=O)c2cccc(NS(=O)(=O)c3ccccc3)c2O[C@H]1CN(C)S(C)(=O)=O` the relative growth was 0.967.
`C[C@H]1CN([C@@H](C)CO)C(=O)Cc2cc(NC(=O)NC3CCCCC3)ccc2O[C@H]1CN(C)S(=O)(=O)c1cn(C)cn1` was tested, and the relative growth was 0.985.
In the case of `CN1CCN(c2cc3c(cc2F)c(=O)c(C(=O)O)cn3-c2ccc(F)cc2)CC1.Cl`, the relative growth is reported as 0.0477 (active).
`C[C@@H]1CCCCO[C@@H](CN(C)C(=O)NC2CCCCC2)[C@@H](C)CN([C@H](C)CO)C(=O)c2cc(NC(=O)C3CCCCC3)ccc2O1` gave a relative growth of 1.02.
Compound `CCOC(=O)c1ccc(N2NC(=O)/C(=C/c3ccc([N+](=O)[O-])o3)C2=O)cc1` has a relative growth of 0.984.
For `C[C@H]1CN([C@@H](C)CO)S(=O)(=O)c2ccc(C3=CCCC3)cc2O[C@@H]1CN(C)S(=O)(=O)c1ccc(F)cc1`, the relative growth was 1.02.
Compound `Cc1[nH]c(=O)c(C(=O)O)c2c1CCC2` has a relative growth of 0.994.
`Cc1ccc(S(=O)(=O)N[C@H]2CC[C@H](CCNC(=O)CN3CCOCC3)O[C@@H]2CO)cc1` gave a relative growth of 1.
`C[C@@H]1CN([C@H](C)CO)C(=O)Cc2cc(NC(=O)CCCN(C)C)ccc2O[C@@H]1CN(C)S(=O)(=O)c1ccc(Cl)cc1` showed a relative growth of 0.973.
`CN1C=C(C(=O)OCCS(C)(=O)=O)C(C(=O)OCCS(C)(=O)=O)=CC(c2ccc(CO)cc2)=C[C@@H]1C1CC1` was tested, and the relative growth was 1.02.
For `COc1ccc(S(=O)(=O)N(C)C[C@@H]2OCCCC[C@H](C)Oc3ccc(NC(=O)Nc4cccc5ccccc45)cc3C(=O)N([C@H](C)CO)C[C@H]2C)cc1`, the relative growth was 0.966.
`Oc1c(Cl)cc(Cl)c2cccnc12` was tested, and the relative growth was 0.111 (active).
Compound `COc1ccc(S(=O)(=O)Nc2ccc3c(c2)C(=O)N([C@@H](C)CO)C[C@@H](C)[C@H](CN(C)Cc2ccc(C(=O)O)cc2)OCCCC[C@@H](C)O3)cc1` has a relative growth of 0.984.
`C[C@H](CO)N1C[C@H](C)[C@@H](CN(C)C(=O)CN(C)C)Oc2ncc(-c3ccc(C(=O)N(C)C)cc3)cc2C1=O` was tested, and the relative growth was 0.975.
In the case of `CC(=O)On1cc(F)c(=O)[nH]c1=O`, the relative growth is reported as 0.0691 (active).
For `NCc1ccccc1CC(=O)NC1C(=O)N2C(C(=O)O)=C(CSc3nnnn3CC(=O)O)CSC12` (centres undefined), the relative growth was 0.0453 (active).
`CC(O)C1C(=O)N2C(C(=O)O)=C(SC3CNC(C(=O)N(C)C)C3)C(C)C12` (centres undefined) was tested, and the relative growth was 0.0517 (active).
`COc1ccc(NC(=O)N(C)C[C@@H]2Oc3ccc(NC(=O)Nc4ccc(C(F)(F)F)cc4)cc3C(=O)N([C@@H](C)CO)C[C@H]2C)cc1` was tested, and the relative growth was 1.03.
`C[C@H](CO)N1C[C@H](C)[C@@H](CN(C)C(=O)Nc2cccc3ccccc23)OCCCC[C@H](C)Oc2ccc(NS(C)(=O)=O)cc2C1=O` was tested, and the relative growth was 1.01.
`Cc1cn([C@H]2C[C@H](O)[C@@H](CO)O2)c(=O)[nH]c1=O` was tested, and the relative growth was 1.03.
For `Nc1nc(C(=CCC(=O)O)C(=O)NC2C(=O)N3C(C(=O)O)=CCSC23)cs1` (centres undefined), the relative growth was 0.0485 (active).
`C[C@H]1CN([C@@H](C)CO)C(=O)c2cccc(NC(=O)C3CC3)c2O[C@@H]1CN(C)S(=O)(=O)c1ccc(Cl)cc1` gave a relative growth of 1.
Work on `Cc1cn([C@H]2C[C@@H](NC(=O)C(C)(C)C)[C@@H](CO)O2)c(=O)[nH]c1=O` yielded a relative growth of 1.02.
`C[C@@H]1CN([C@@H](C)CO)C(=O)c2cc(NS(=O)(=O)c3cn(C)cn3)ccc2O[C@@H]1CN(C)Cc1ccncc1` showed a relative growth of 0.994.
`Cc1ccc(S(=O)(=O)N(C)C[C@@H]2Oc3c(NS(=O)(=O)c4ccc(F)cc4)cccc3C(=O)N([C@H](C)CO)C[C@@H]2C)cc1` showed a relative growth of 1.01.
`C[C@@H]1CN([C@H](C)CO)C(=O)Cc2cc(NC(=O)Nc3ccc(F)cc3)ccc2O[C@@H]1CN(C)S(C)(=O)=O` showed a relative growth of 0.979.
`Nc1nc(=O)c2nc(Br)n([C@@H]3O[C@@H]4COP(=O)(O)O[C@H]4[C@H]3O)c2[nH]1` was tested, and the relative growth was 1.03.
`COc1cc(O)cc(OC)c1OC` was tested, and the relative growth was 1.1.
For `C[C@H]1CN([C@@H](C)CO)C(=O)c2cc(NC(=O)Cn3cnnn3)ccc2O[C@@H]1CN(C)Cc1ccncc1`, the relative growth was 1.02.
With `C[C@@H]1CCCCO[C@H](CN(C)C)[C@H](C)CN([C@@H](C)CO)C(=O)c2cc(NS(=O)(=O)c3cn(C)cn3)ccc2O1` the relative growth was 0.994.
`CCC(=O)Nc1cnc(OC)nc1OC` was tested, and the relative growth was 1.01.
In the case of `CC1c2cccc(O)c2C(=O)C2=C(O)C3(O)C(=O)C(C(N)=O)=C(O)C(N(C)C)C3C(O)C21.Cl` (centres undefined), the relative growth is reported as 0.0595 (active).
